Over roughly 8,300 sequences, “log2 fold change of degron read counts, EGFP-low vs EGFP+ sorted cells (limma voom), compound-induced degradation” has its median near -1.1; the highest 2% begin near 3.2. The entries come from a sample that favours the highest values as a whole.
T1: CRBN, Q96SW2
T1 chain: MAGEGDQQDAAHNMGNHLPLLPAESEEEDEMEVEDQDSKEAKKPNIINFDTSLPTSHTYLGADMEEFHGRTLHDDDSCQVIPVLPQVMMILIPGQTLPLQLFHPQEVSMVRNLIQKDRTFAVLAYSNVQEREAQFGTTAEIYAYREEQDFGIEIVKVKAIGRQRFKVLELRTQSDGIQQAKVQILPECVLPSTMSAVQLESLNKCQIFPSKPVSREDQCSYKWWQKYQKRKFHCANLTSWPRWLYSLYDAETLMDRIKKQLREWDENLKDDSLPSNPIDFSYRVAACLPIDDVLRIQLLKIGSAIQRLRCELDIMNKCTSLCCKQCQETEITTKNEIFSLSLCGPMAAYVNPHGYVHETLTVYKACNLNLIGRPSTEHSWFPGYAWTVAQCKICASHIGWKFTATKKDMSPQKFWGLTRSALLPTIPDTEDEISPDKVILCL

B1: 46F_47C_49E_50V_52G_53A_54W_55F_67L_, Q9UKT9 (peptide)
chain: FCCEVCGAWFTQKGNLLRHIKL
B2: 46F_47K_49E_50I_52G_53A_54D_55F_67L_, Q9UKT9 (peptide)
chain: FKCEICGADFTQKGNLLRHIKL
B3: 46F_47F_49P_50Q_52G_53A_54H_55F_67L_, Q9UKT9 (peptide)
chain: FFCPQCGAHFTQKGNLLRHIKL
B4: 46F_47S_49P_50I_52G_53R_54A_55F_67L_, Q9UKT9 (peptide)
chain: FSCPICGRAFTQKGNLLRHIKL
B5: 46F_47G_49P_50I_52G_53A_54Q_55F_67L_, Q9UKT9 (peptide)
chain: FGCPICGAQFTQKGNLLRHIKL
B6: 46F_47C_49P_50I_52G_53A_54Q_55F_67L_, Q9UKT9 (peptide)
chain: FCCPICGAQFTQKGNLLRHIKL
B7: 46F_47H_49P_50I_52G_53A_54Q_55F_67L_, Q9UKT9 (peptide)
chain: FHCPICGAQFTQKGNLLRHIKL
B8: 46F_47N_49P_50I_52G_53A_54Q_55F_67L_, Q9UKT9 (peptide)
chain: FNCPICGAQFTQKGNLLRHIKL
B9: 46F_47D_49P_50I_52G_53A_54Q_55F_67L_, Q9UKT9 (peptide)
chain: FDCPICGAQFTQKGNLLRHIKL
B10: 46F_47Q_49P_50I_52G_53A_54Q_55F_67L_, Q9UKT9 (peptide)
chain: FQCPICGAQFTQKGNLLRHIKL
B11: 46F_47M_49E_50I_52G_53H_54L_55F_67L_, Q9UKT9 (peptide)
chain: FMCEICGHLFTQKGNLLRHIKL
B12: 46F_47N_49P_50I_52G_53R_54W_55F_67L_, Q9UKT9 (peptide)
chain: FNCPICGRWFTQKGNLLRHIKL
B13: 46F_47T_49S_50V_52G_53H_54F_55F_67L_, Q9UKT9 (peptide)
chain: FTCSVCGHFFTQKGNLLRHIKL
B14: 46F_47C_49D_50Q_52G_53A_54Q_55F_67L_, Q9UKT9 (peptide)
chain: FCCDQCGAQFTQKGNLLRHIKL
B15: 46F_47W_49N_50Q_52G_53R_54S_55F_67L_, Q9UKT9 (peptide)
chain: FWCNQCGRSFTQKGNLLRHIKL
B16: 46L_47V_49E_50I_52G_53F_54D_55C_67L_, Q9UKT9 (peptide)
chain: LVCEICGFDCTQKGNLLRHIKL
B17: 46F_47D_49N_50Q_52G_53A_54F_55F_67L_, Q9UKT9 (peptide)
chain: FDCNQCGAFFTQKGNLLRHIKL
B18: 46F_47R_49D_50V_52G_53A_54L_55F_67L_, Q9UKT9 (peptide)
chain: FRCDVCGALFTQKGNLLRHIKL
B19: 46L_47N_49P_50I_52G_53F_54D_55C_67L_, Q9UKT9 (peptide)
chain: LNCPICGFDCTQKGNLLRHIKL
B20: 46F_47R_49E_50Q_52G_53A_54S_55F_67L_, Q9UKT9 (peptide)
chain: FRCEQCGASFTQKGNLLRHIKL
B21: 46L_47C_49E_50I_52G_53F_54M_55C_67L_, Q9UKT9 (peptide)
chain: LCCEICGFMCTQKGNLLRHIKL
B22: 46L_47Y_49E_50I_52G_53F_54M_55C_67L_, Q9UKT9 (peptide)
chain: LYCEICGFMCTQKGNLLRHIKL
B23: 46L_47L_49E_50I_52G_53F_54R_55C_67L_, Q9UKT9 (peptide)
chain: LLCEICGFRCTQKGNLLRHIKL
B24: 46L_47I_49E_50I_52G_53F_54R_55C_67L_, Q9UKT9 (peptide)
chain: LICEICGFRCTQKGNLLRHIKL
B25: 46L_47F_49E_50I_52G_53F_54R_55C_67L_, Q9UKT9 (peptide)
chain: LFCEICGFRCTQKGNLLRHIKL
B26: 46L_47C_49E_50I_52G_53F_54I_55C_67L_, Q9UKT9 (peptide)
chain: LCCEICGFICTQKGNLLRHIKL
B27: 46L_47Q_49E_50I_52G_53F_54R_55C_67L_, Q9UKT9 (peptide)
chain: LQCEICGFRCTQKGNLLRHIKL
B28: 46L_47K_49E_50I_52G_53F_54R_55C_67L_, Q9UKT9 (peptide)
chain: LKCEICGFRCTQKGNLLRHIKL
B29: 46L_47A_49E_50I_52G_53F_54I_55C_67L_, Q9UKT9 (peptide)
chain: LACEICGFICTQKGNLLRHIKL
B30: 46L_47Y_49E_50I_52G_53F_54I_55C_67L_, Q9UKT9 (peptide)
chain: LYCEICGFICTQKGNLLRHIKL
B31: 46L_47E_49E_50I_52G_53F_54R_55C_67L_, Q9UKT9 (peptide)
chain: LECEICGFRCTQKGNLLRHIKL
B32: 46L_47A_49E_50I_52G_53F_54M_55C_67L_, Q9UKT9 (peptide)
chain: LACEICGFMCTQKGNLLRHIKL

Molecular target: T1, CRBN, Q96SW2
Experiment: log2 fold change of degron read counts, EGFP-low vs EGFP+ sorted cells (limma voom), compound-induced degradation; higher = more compound-induced degradation of the degron-EGFP fusion; degrons are variants of IKZF1/3 zinc finger 2; compound dose not given here
Settings: Jurkat, 18 h
[1] = compound: compound 19 (5-tert-butyl-thalidomide)
[2] = compound: compound 22 (5-morpholino-thalidomide)
[3] = compound: compound 33 (diphenyl IMiD analogue)
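Note: pooled lentiviral library of zinc finger degron-EGFP fusions in mCherry-positive Jurkat cells, FACS-sorted after compound exposure, with degron abundance counted by next-generation sequencing.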

Row | Sequence | log2 fold change of degron read counts [1] | log2 fold change of degron read counts [2] | log2 fold change of degron read counts [3] | log2 fold change of degron read counts (compound: thalidomide)
1 | B1 | -0.654 | -0.581 | 0.156 | -0.895
2 | B2 | -1.37 | -3.36 | -2.54 | -1.55
3 | B3 | 0.0594 | 0.455 | 0.502 | -0.835
4 | B4 | -0.662 | -1.1 | 0.646 | 0.0583
5 | B5 | 3.58 | 2.65 | 1.84 | 1.37
6 | B6 | 2.39 | 2.66 | 2.87 | 1.93
7 | B7 | 2.46 | 2.8 | 2.49 | 1.66
8 | B8 | 2.48 | 1.86 | 1.27 | 1.1
9 | B9 | 2.24 | 1.5 | 1.26 | 2.56
10 | B10 | 0.697 | 2.72 | 2.41 | 3.65
11 | B11 | -2.89 | -3.26 | -2.2 | -2.63
12 | B12 | -0.803 | -0.856 | 0.232 | -0.248
13 | B13 | -1.8 | -2.26 | -2.2 | -2.2
14 | B14 | -1.9 | -1.68 | -1.17 | -2.37
15 | B15 | -1.96 | -2.11 | -1.99 | -2.07
16 | B16 | -3.07 | -2.83 | -2.91 | -1.81

Row | Sequence | log2 fold change of degron read counts [1] | log2 fold change of degron read counts [2] | log2 fold change of degron read counts [3] | log2 fold change of degron read counts (compound: thalidomide)
17 | B17 | -1.58 | -1.99 | -2.03 | -1.65
18 | B18 | -2.19 | -2.03 | 0.228 | -1.08
19 | B19 | -1.95 | -1.67 | -1.11 | -0.883
20 | B20 | -1.07 | -1.32 | 0.513 | -0.516
21 | B21 | 1.12 | 1.14 | 1.45 | 1.31
22 | B22 | 3.38 | 3.27 | 2.53 | 1.05
23 | B23 | 0.785 | -1.31 | 0.385 | 2.48
24 | B24 | 1.24 | 2.26 | 1.57 | 3.01
25 | B25 | 3.71 | 3.64 | 1.36 | 2.31
26 | B26 | 0.819 | 0.557 | 1.54 | 1.05
27 | B27 | 1.29 | 1.55 | 1.26 | 3.58
28 | B28 | -1.07 | -2.46 | -2.5 | -0.336
29 | B29 | 1.83 | 0.461 | -0.53 | -0.408
30 | B30 | 2.99 | 3.26 | 2.2 | 0.746
31 | B31 | 0.728 | -0.831 | 2.02 | 3.15
32 | B32 | 2.65 | 1.33 | 0.0952 | 0.132

From the supplement of paper PMC12645437, “Orthogonal IMiD-Degron Pairs Induce Selective Protein Degradation in Cells” (ACS Chemical Biology, 2025)
